# Laboratory results taken from the supplement of paper PMC8728848.
# The full list was thinned out, with the strongest signals kept by preference.
# Experiments:
# Assay in all cases: glycan array binding signal (z-score within array); higher = stronger binding
# Conditions in all cases: glycan notation: IUPAC condensed, linker removed
# [1] = target: Fuc(a1-2)Gal(b1-3)GlcNAc(b1-2)Man(a1-3)[Fuc(a1-2)Gal(b1-3)GlcNAc(b1-2)Man(a1-6)]Man(b1-4)GlcNAc(b1-4)GlcNAc
# In short: (§1)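 Columns mapping to the same glycan were averaged after glycan names were converted to IUPAC-condensed notation. The data come from 3228 arrays in the Consortium for Functional Glycomics database, limited to those with an available protein sequence. Binding is reported as a within-array Z-score averaged across arrays of one protein sequence and across linkers.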
# [2] = target: Fuc(a1-2)Gal(b1-3)GlcNAc(b1-3)GalNAc
# In short: as §1
# [3] = target: Fuc(a1-2)Gal(b1-3)GlcNAc(b1-3)[Fuc(a1-2)Gal(b1-3)GlcNAc(b1-6)]GalNAc
# In short: as §1
# [4] = target: Fuc(a1-2)Gal(b1-3)GlcNAc6S
# In short: as §1
# [5] = target: Fuc(a1-2)Gal(b1-4)GlcNAc(b1-2)Man
# In short: as §1
# [6] = target: Fuc(a1-2)[Gal(a1-3)]Gal(b1-3)GlcNAc(b1-2)Man(a1-3)[Fuc(a1-2)[Gal(a1-3)]Gal(b1-3)GlcNAc(b1-2)Man(a1-6)]Man(b1-4)GlcNAc(b1-4)[Fuc(a1-6)]GlcNAc
# In short: as §1
# [7] = target: Fuc(a1-2)[Gal(a1-3)]Gal(b1-4)GlcNAc(b1-2)Man(a1-3)[Fuc(a1-2)[Gal(a1-3)]Gal(b1-4)GlcNAc(b1-2)Man(a1-6)]Man(b1-4)GlcNAc(b1-4)GlcNAc
# In short: as §1
# [8] = target: Fuc(a1-2)[Gal(a1-3)]Gal(b1-4)GlcNAc(b1-2)Man(a1-3)[Fuc(a1-2)[Gal(a1-3)]Gal(b1-4)GlcNAc(b1-2)Man(a1-6)]Man(b1-4)GlcNAc(b1-4)[Fuc(a1-6)]GlcNAc
# In short: as §1
# [9] = target: Fuc(a1-2)[GalNAc(a1-3)]Gal(b1-3)GlcNAc(b1-6)GalNAc
# In short: as §1
# [10] = target: Fuc(a1-2)[GalNAc(a1-3)]Gal(b1-4)[Fuc(a1-3)]GlcNAc(b1-3)GalNAc
# In short: as §1
# [11] = target: Fuc(a1-3)[Gal(b1-4)]GlcNAc(b1-6)[Gal(b1-3)GlcNAc(b1-3)]Gal(b1-4)Glc
# In short: as §1
# [12] = target: Fuc(a1-3)[Gal3S(b1-4)]Glc
# In short: as §1
# [13] = target: Fuc(a1-3)[GalNAc(b1-4)]GlcNAc
# In short: as §1
# Fuc(a1-4)GlcNAc = target: Fuc(a1-4)GlcNAc
# In short: as §1
# [14] = target: Gal(a1-3)Gal(b1-3)GlcNAc(b1-2)Man
# In short: as §1
# Gal(a1-3)GalNAc = target: Gal(a1-3)GalNAc
# In short: as §1
# Gal(a1-4)GlcNAc = target: Gal(a1-4)GlcNAc
# In short: as §1
# Gal(b1-2)Gal = target: Gal(b1-2)Gal
# In short: as §1
# [15] = target: Gal(b1-3)GlcNAc(b1-2)Man(a1-3)[Gal(b1-3)GlcNAc(b1-2)Man(a1-6)]Man(b1-4)GlcNAc(b1-4)GlcNAc
# In short: as §1
# [16] = target: Gal(b1-3)GlcNAc(b1-2)Man(a1-3)[Gal(b1-3)GlcNAc(b1-2)Man(a1-6)]Man(b1-4)GlcNAc(b1-4)[Fuc(a1-6)]GlcNAc
# In short: as §1
# [17] = target: Gal(b1-3)GlcNAc(b1-3)Gal(b1-4)[Fuc(a1-3)]GlcNAc
# In short: as §1
# [18] = target: Gal(b1-3)GlcNAc(b1-6)[Gal(b1-3)]GalNAc
# In short: as §1
# Gal(b1-4)Glc6S = target: Gal(b1-4)Glc6S
# In short: as §1
# Gal(b1-4)GlcNAc(b1-2)Man = target: Gal(b1-4)GlcNAc(b1-2)Man
# In short: as §1
# [19] = target: Gal(b1-4)GlcNAc(b1-2)Man(a1-3)Man(b1-4)GlcNAc(b1-4)GlcNAc
# In short: as §1
# [20] = target: Gal(b1-4)GlcNAc(b1-2)[Gal(b1-4)GlcNAc(b1-4)]Man(a1-3)[Gal(b1-4)GlcNAc(b1-2)[Gal(b1-4)GlcNAc(b1-6)]Man(a1-6)]Man(b1-4)GlcNAc(b1-4)GlcNAc
# In short: as §1
# [21] = target: Gal(b1-4)GlcNAc(b1-3)Gal(b1-4)GlcNAc(b1-2)Man(a1-3)[Gal(b1-4)GlcNAc(b1-3)Gal(b1-4)GlcNAc(b1-2)Man(a1-6)]Man(b1-4)GlcNAc(b1-4)[Fuc(a1-6)]GlcNAc
# In short: as §1
# [22] = target: Gal(b1-4)GlcNAc(b1-3)Gal(b1-4)GlcNAc(b1-3)Gal(b1-4)GlcNAc(b1-2)Man(a1-3)[Gal(b1-4)GlcNAc(b1-3)Gal(b1-4)GlcNAc(b1-3)Gal(b1-4)GlcNAc(b1-2)Man(a1-6)]Man(b1-4)GlcNAc(b1-4)[Fuc(a1-6)]GlcNAc
# In short: as §1
# [23] = target: GalNAc(b1-3)Gal(a1-4)Gal(b1-4)GlcNAc(b1-3)Gal(b1-4)Glc
# In short: as §1
# GalNAc(b1-4)GlcNAc6S = target: GalNAc(b1-4)GlcNAc6S
# In short: as §1
# GlcA(b1-6)Gal = target: GlcA(b1-6)Gal
# In short: as §1
# [24] = target: GlcNAc(b1-2)Man(a1-3)[GlcNAc(b1-2)Man(a1-6)]Man(b1-4)GlcNAc(b1-4)GlcNAc
# In short: as §1
# [25] = target: GlcNAc(b1-2)[GlcNAc(b1-4)]Man(a1-3)[GlcNAc(b1-4)][GlcNAc(b1-2)[GlcNAc(b1-6)]Man(a1-6)]Man(b1-4)GlcNAc(b1-4)[Fuc(a1-6)]GlcNAc
# In short: as §1
# GlcNAc(b1-3)Gal(b1-4)Glc = target: GlcNAc(b1-3)Gal(b1-4)Glc
# In short: as §1
# [26] = target: GlcNAc(b1-3)Gal(b1-4)GlcNAc(b1-3)Gal(b1-4)GlcNAc(b1-2)[GlcNAc(b1-3)Gal(b1-4)GlcNAc(b1-3)Gal(b1-4)GlcNAc(b1-6)]Man(a1-6)[GlcNAc(b1-3)Gal(b1-4)GlcNAc(b1-3)Gal(b1-4)GlcNAc(b1-2)Man(a1-3)]Man(b1-4)GlcNAc(b1-4)[Fuc(a1-6)]GlcNAc
# In short: as §1
# [27] = target: GlcNAc(b1-3)Gal(b1-4)GlcNAc(b1-3)Gal(b1-4)GlcNAc(b1-3)Gal(b1-4)GlcNAc(b1-2)Man(a1-3)[GlcNAc(b1-3)Gal(b1-4)GlcNAc(b1-3)Gal(b1-4)GlcNAc(b1-3)Gal(b1-4)GlcNAc(b1-2)Man(a1-6)]Man(b1-4)GlcNAc(b1-4)GlcNAc
# In short: as §1
# [28] = target: GlcNAc(b1-3)Gal(b1-4)GlcNAc(b1-3)Gal(b1-4)GlcNAc(b1-3)Gal(b1-4)GlcNAc(b1-3)Gal(b1-4)GlcNAc(b1-2)Man(a1-3)[GlcNAc(b1-3)Gal(b1-4)GlcNAc(b1-3)Gal(b1-4)GlcNAc(b1-3)Gal(b1-4)GlcNAc(b1-3)Gal(b1-4)GlcNAc(b1-2)Man(a1-6)]Man(b1-4)GlcNAc(b1-4)[Fuc(a1-6)]GlcNAc
# In short: as §1
# [29] = target: GlcNAc(b1-3)[GlcNAc(b1-6)]GalNAc
# In short: as §1
# GlcNAc(b1-4)GlcNAc = target: GlcNAc(b1-4)GlcNAc
# In short: as §1
# [30] = target: GlcNAc6S(b1-3)Gal(b1-4)GlcNAc
# In short: as §1
# [31] = target: Man(a1-3)[Man(a1-6)]Man(a1-6)[Man(a1-2)Man(a1-3)]Man(b1-4)GlcNAc(b1-4)GlcNAc
# In short: as §1
# [32] = target: Neu5Ac(a2-3)Gal(b1-3)GalNAc(b1-3)Gal(a1-4)Gal(b1-4)Glc
# In short: as §1
# [33] = target: Neu5Ac(a2-3)Gal(b1-3)GlcNAc
# In short: as §1
# [34] = target: Neu5Ac(a2-3)Gal(b1-3)GlcNAc(b1-2)Man
# In short: as §1
# Neu5Ac(a2-3)Gal(b1-4)Glc = target: Neu5Ac(a2-3)Gal(b1-4)Glc
# In short: as §1
# [35] = target: Neu5Ac(a2-3)Gal(b1-4)GlcNAc(b1-2)Man(a1-3)[GlcNAc(b1-4)][Neu5Ac(a2-3)Gal(b1-4)GlcNAc(b1-2)Man(a1-6)]Man(b1-4)GlcNAc(b1-4)GlcNAc
# In short: as §1
# [36] = target: Neu5Ac(a2-3)Gal(b1-4)GlcNAc(b1-6)GalNAc
# In short: as §1
# [37] = target: Neu5Ac(a2-3)[Neu5Ac(a2-6)]GalNAc
# In short: as §1
# Neu5Ac(a2-8)Neu5Ac = target: Neu5Ac(a2-8)Neu5Ac
# In short: as §1
# [38] = target: Neu5Ac(a2-8)Neu5Ac(a2-8)Neu5Ac(a2-3)[GalNAc(b1-4)]Gal(b1-4)Glc
# In short: as §1
# [39] = target: Neu5Gc(a2-8)Neu5Gc(a2-6)Gal(b1-4)GlcNAc
# In short: as §1
binder,measurement,setting,value
PX9916F-bfa-443-24-443 (Bacteroides fragilis) (protein) DIRPVGSVIPQTAEEYRALLARAYLNVPNDRGLACLRSDEMLVNDNEYDRNSYGDIERWNDVSPFPGTSQFTWSNFYNVLFIANQVIESQKEITEGTPEVVNQLVGEAHLLRAYLHFVLVNLHGQPYTKSGALNSKSIPLKLDTDLEKTLGRNTVEEVYTSILSDIEHARELINKEKWETVFSYRFNVLSVDALQSRVSLYMGAWPKCLESAEAVLAKKSVLVDMNETPLALPNHFESVESITALEQVMGSSVNNAVWVPATFLALYQEGDKRLAAYFAAPDENGNRKSSKGGKREFSCTFRVGELYLNAAEAAANMDKLPHARMRLLELMRKRYTPEAYDKKENAVNVMDKNALISEILNERARELAFEGHRWFDLRRTTRPRMVKVLQGKTYILEQDDPRYTIPIPRDAIAANPGLAN,glycan array binding signal (z-score),[1],3.24
same,glycan array binding signal (z-score),[2],0.31
same,glycan array binding signal (z-score),[3],-0.372
same,glycan array binding signal (z-score),[4],-0.338
same,glycan array binding signal (z-score),[5],0.848
same,glycan array binding signal (z-score),[6],8.18
same,glycan array binding signal (z-score),[7],8.54
same,glycan array binding signal (z-score),[8],2.44
same,glycan array binding signal (z-score),[9],0.212
same,glycan array binding signal (z-score),[10],2.91
same,glycan array binding signal (z-score),[11],3.87
same,glycan array binding signal (z-score),[12],0.001
same,glycan array binding signal (z-score),[13],0.251
same,glycan array binding signal (z-score),Fuc(a1-4)GlcNAc,1.76
same,glycan array binding signal (z-score),[14],-0.056
same,glycan array binding signal (z-score),Gal(a1-3)GalNAc,-0.469
same,glycan array binding signal (z-score),Gal(a1-4)GlcNAc,-0.265
same,glycan array binding signal (z-score),Gal(b1-2)Gal,0.596
same,glycan array binding signal (z-score),[15],0.347
same,glycan array binding signal (z-score),[16],1.79
same,glycan array binding signal (z-score),[17],-0.126
same,glycan array binding signal (z-score),[18],0
same,glycan array binding signal (z-score),Gal(b1-4)Glc6S,0.038
same,glycan array binding signal (z-score),Gal(b1-4)GlcNAc(b1-2)Man,2.63
same,glycan array binding signal (z-score),[19],-0.479
same,glycan array binding signal (z-score),[20],-0.78
same,glycan array binding signal (z-score),[21],0.44
same,glycan array binding signal (z-score),[22],2.81
same,glycan array binding signal (z-score),[23],0.078
same,glycan array binding signal (z-score),GalNAc(b1-4)GlcNAc6S,0.581
same,glycan array binding signal (z-score),GlcA(b1-6)Gal,2.71
same,glycan array binding signal (z-score),[24],-0.266
same,glycan array binding signal (z-score),[25],-1.61
same,glycan array binding signal (z-score),GlcNAc(b1-3)Gal(b1-4)Glc,-0.475
same,glycan array binding signal (z-score),[26],-0.316
same,glycan array binding signal (z-score),[27],2.55
same,glycan array binding signal (z-score),[28],-0.064
same,glycan array binding signal (z-score),[29],-0.249
same,glycan array binding signal (z-score),GlcNAc(b1-4)GlcNAc,0.138
same,glycan array binding signal (z-score),[30],0.017
same,glycan array binding signal (z-score),[31],1.23
same,glycan array binding signal (z-score),[32],0.297
same,glycan array binding signal (z-score),[33],-0.376
same,glycan array binding signal (z-score),[34],4.28
same,glycan array binding signal (z-score),Neu5Ac(a2-3)Gal(b1-4)Glc,0.058
same,glycan array binding signal (z-score),[35],-1.31
same,glycan array binding signal (z-score),[36],-0.155
same,glycan array binding signal (z-score),[37],-0.772
same,glycan array binding signal (z-score),Neu5Ac(a2-8)Neu5Ac,1.37
same,glycan array binding signal (z-score),[38],-0.695
same,glycan array binding signal (z-score),[39],-0.576
